Test results taken from the supplement of paper PMC6555819.

System: VDR:RXRa (NR concentration 270 nM, RXRa partner concentration 90 nM)
Experiment: PBM binding z-score (relative to random genomic background probes); higher = stronger binding; sequences stand for … in GC…GCGATTGACAGCGTAGAATGAAGG
Protocol: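 Protein-binding microarray (Agilent 4x180K custom design, double-stranded 60-nt probes: 5' GC cap, 34-nt variable region, 24-nt constant primer region; full probe sequence given). Purified or IVT nuclear receptor:RXRα heterodimers (3:1 NR:RXRα, mostly 270:90 nM) or homodimers were incubated for 1 h in PBS with 2% milk and no ligand, then detected with Alexa488 antibodies. Fluorescence from o1-orientation probes (~5 replicates averaged) was converted to z-scores against 500 random hg19 background probes. Variable regions are seed direct-repeat (DR0–DR5) sites, all their single-nucleotide variants and half-site ablations.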

Sequence	PBM binding z-score
TAACCAAGGTGAAAGGTCGTTGATGCACGCCTTG	3.38
ATCTCTCGGTAAAGATAGTTCAGTGAATGCAAAT	0.595
AATACAGGGTCATCGTAGGCCAGAGCACGCACAG	5.2
CCTACTGGGCCAAAAAGGACATTGATGCCGATAA	0.106
CCTTACGGGTCACAGACAGGTTATAGCATTTGGA	4.06
CCTTACGGGTCAATGACAGGTTATAGCATTTGGA	3.29
CCTACTGGACCATCAGGTCATTGATATCAACGTT	2.24
CCTACTGCGCCAAAGGTCATTGATTCCAATGCTC	4.85
ATCTATAGGTAACAAGTTCAGTGAAAGAGAGGAC	2.43
TCTGCTAGGTCAGTTGGTCAGCTCACGAGCTGCC	0.484
CGAACTAGGTCATTGCCAGGACAGTGAATAGTAA	2.42
ATATGTAGGTTATCGGGGCATTCAGTTTGCGCAT	2.27
CCGAGTAGGTTATGGGGCATTTAGGCAACGGTGA	-0.0639
CTCGAAAGGTCGGTTGAGGGGAGTATACGGATAA	1.24
TCATATAGGTAAAAGGTGAAAGACGGTGTGGTAA	1.57
ACGGACAGGTGATGAAGGTAACTCAGGCTATCAT	0.367
AGTTAAAGTTCAGGACGAGGTAACGTAAAGCACG	3.01
CGTCAAAGTTGAACTAAGGTAACGTAAAGCACGC	1.43
ATCTCTAGGTAACCAATTTCAGTGAATGCCGAAC	0.336
ATCTCTAGGTAAGATTCAGTTCAGTGAAGAACGC	0.961

Sequence	PBM binding z-score
CCTAGAAGGCCAATCTGGGTCACTCAAGGCTTGA	1.39
AGAATGAGGATAAGATCAGGGAAACAGAATACAT	-0.0497
TCTTGTAGATCAATAGACGTTAAGAAAGTGCGCT	0.326
CCTAGCAGGCCAATCTGGGTCACGCAAGGCTTGA	1.14
GCTGGTTGGTCAGTAAAAGGTCACACACCGGTCG	4.02
CATACTAGGTCAAGAGGTCAAAGTCCGCTTCCCG	6.01
CCTAACGGGTCACGAGGTTATAGCACGACGAGCG	4.74
GCTGCTAGGTCGGGTTGGTCAGCTAACGGGTACG	-0.0515
CAACCTAGGTCACAGAGGTCAAAGTCCGTGCGTA	8.21
TGAATGAGGTTATAATATCAGGGAACGTTGCAAA	1.35
ACTATTAGCTGACTTAGGGCAACCGATACGACGC	-0.114
AGATGTAGGTTAGCTGGGGTCATTCAGACTAGGC	5.98
CAAACTAGGCCAAGAGGTCAAAGTCCGCTTCCCG	4.94
CGTCCAAGGTCAGAGTGGTCAGTGAATGCCGAGT	3.87
CCTGGGAGGACAACAGGAGGTCAGAGCTGCCAGA	1.99
CCAAGCAGGCCAATCTGGGTCACTCAAGGCTTGA	0.733
ACTATTAGTTGACTTAGGGCGACCGATACGACGC	0.175
TCGAGTATGTTAGTCGGGGCATTCAGCCAACATA	0.158
TAGGCTAGGTCATGCGGGCCAGTATAGTGTCGGC	2.63
GATACAGGATCAAGGCCAGAGTACGCGTATTGAT	-0.308
